Test results published in PubChem BioAssay AID504386 (National Center for Advancing Translational Sciences (NCATS), 2011).
Results filed as inconclusive are left out. Unmarked numbers belong to inactive results. The source made the active and inactive calls. Calls follow the shape of the dose curve; as a rule, active = well fitted curve in the direction sought with a large enough effect; inconclusive = small, poorly fitted or top-dose-only effect, or another doubt; inactive = no such curve, though single readings can be large or run the other way.

The molecules below were run against Runt-related transcription factor 1 (Homo sapiens) + Core-binding factor subunit beta (Homo sapiens) (UniProt Q01196+Q13951) (assay: qHTS Assay for Compounds Blocking the Interaction Between CBF-beta and RUNX1 for the Treatment of Acute Myeloid Leukemia: SAR for Probe). Settings: AlphaScreen CBFb-His/RUNX1-biotin binding, biochemical; series mostly up to 136 µM; activity change, negative = inhibition: at the top concentration.
Runt-related transcription factor 1 (Homo sapiens) + Core-binding factor subunit beta (Homo sapiens), sequence (Q01196 whole entry, looked up): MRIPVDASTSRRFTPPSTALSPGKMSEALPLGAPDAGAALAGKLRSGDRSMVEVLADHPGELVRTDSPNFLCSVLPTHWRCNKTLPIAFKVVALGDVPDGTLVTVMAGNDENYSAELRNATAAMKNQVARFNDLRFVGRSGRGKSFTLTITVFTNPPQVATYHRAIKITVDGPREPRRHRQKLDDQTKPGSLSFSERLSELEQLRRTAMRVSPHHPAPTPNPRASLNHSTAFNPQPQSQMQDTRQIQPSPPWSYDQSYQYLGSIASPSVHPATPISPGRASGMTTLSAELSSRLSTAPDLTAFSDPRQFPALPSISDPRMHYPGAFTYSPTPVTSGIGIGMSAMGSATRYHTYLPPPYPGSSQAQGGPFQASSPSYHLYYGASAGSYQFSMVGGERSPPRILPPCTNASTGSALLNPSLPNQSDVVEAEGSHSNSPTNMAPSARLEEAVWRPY
Runt-related transcription factor 1 (Homo sapiens) + Core-binding factor subunit beta (Homo sapiens), sequence (Q13951 whole entry, looked up): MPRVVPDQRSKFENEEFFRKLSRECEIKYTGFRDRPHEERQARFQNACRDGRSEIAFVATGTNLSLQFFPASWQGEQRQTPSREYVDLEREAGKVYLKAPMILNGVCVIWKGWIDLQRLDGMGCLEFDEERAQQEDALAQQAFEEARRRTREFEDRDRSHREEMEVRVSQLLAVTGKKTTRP
Source text: NIH Chemical Genomics Center [NCGC] NIH Molecular Libraries Probe Production centers Network [MLPCN] MLPCN Grant: X01MH083259-01 Assay Submitter (PI): Paul Liu NCGC Assay Overview: Core Binding Factor (CBF) abnormalities are associated with 20-25% of all acute myeloid leukemias (AML), of which 5-10% are further sub classified as acute myelomonocytic leukemia with eosinophilia, also known as M4Eo in the FAB classification scheme. This subtype of leukemia is usually associated with chromosome 16 inversion (p13:q22). Chromosome 16 inversion results in formation of the fusion oncogene CBFB-MYH11, which encodes the fusion protein CBF-beta-SMMHC. […] It has been hypothesized that the interference of CBF-beta and RUNX1 binding could have therapeutic implications for patients with CBF mediated leukemias. We developed a CBF-beta and RUNX1 binding assay in AlphaScreenTM format and optimized it for high throughput screening to search for inhibitors. The goal of this project is to screen MLPCN's compound collection (MLSMR) for identifying the inhibitors of the interaction between CBF-beta and RUNX1 proteins as research probes. If these probes work well in the animal models, the ultimate goal of this project is to development a new drug treatment for this disease. This assay can not be used to assess how apparent inhibitors interfere with protein binding, and whether inhibitors specifically bind to either protein. Disruption of this protein-protein interaction, through any mechanism, is the intended target activity. The present data set was run to confirm the activity of analogs to the probe in the primary screening assay.
NCGC Assay Protocol Summary: Step, Parameter, Description (1) Reagent, 3 uL CBFb-His/RUNX1-biotin mix incubated together for 20 minutes at room temperature (30 nM each) (2) Compound or control, 23 nL compound stock solution (3) Incubation, 15 minutes at Room temperature (4) Reagent, 1 uL 50 ng each of beads (Nickel beads and streptavidin beads) (5) Incubation, 90 minutes at Room temperature (6) Detection, […], Envision reader in AlphaScreenTM mode Keywords: MLSMR, MLPCN, NIH Roadmap, qHTS, NCGC, Core binding factor, CBF, CBF-beta, Acute myeloid leukemia

Row | Structure (SMILES) | activity change, negative = inhibition | Potency
1 | C[C@H](N)C(=O)Nc1ccc(Cl)cc1C(=O)c1ccc[nH]1 | -16.8% | –
2 | NCC(=O)Nc1ccc(Cl)cc1C(=O)c1ccc[nH]1 | – | 29.6 µM (active)
3 | NCCCC[C@H](N)C(=O)Nc1ccc(Cl)cc1C(=O)c1ccc[nH]1 | 4.61% | –
4 | NCCC(=O)Nc1ccc(Cl)cc1C(=O)c1ccc[nH]1 | -19.4% | –
5 | CC(C)[C@H](N)C(=O)Nc1ccc(Cl)cc1C(=O)c1ccc[nH]1 | -13.5% | –
6 | CCC(=O)Nc1ccc(Cl)cc1C(=O)c1ccc[nH]1 | -7.27% | –
